FBPA coupling cs: qHTS Assay for Inhibitors of Fructose-1,6-bisphosphate Aldolase from Giardia Lamblia: Coupling assay counterscreen. coupling enzyme system counterscreen, AmpLite Red fluorescence. hit rate 0.67% among 290,000. activity change, negative = inhibition, % at 58.2 µM, hits read low; in the data active means activity change below about -30%
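First, compound is pin-transferred into glyceraldehyde-3-phosphate coupling-enzyme reagent at 57.5 uM final and held 10 min at RT. Next, substrate, coupling system and AmpLite Red are added. After 20 min RT, fluorescence (525/598 nm) is read.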
RORgamma inh: qHTS for inhibitors of ROR gamma transcriptional activity; Nuclear receptor ROR-gamma (Mus musculus), P51450; Drosophila S2 Gal4-RORgamma UAS-luciferase reporter, 20 h; Potency, µM (doses to about 53.6 µM), inactives show at the top dose activity change, negative = inhibition, most hits filed as inhibitors; hit rate 5.4% among 310,000; AID 2551, 2010; further: potency means the concentration at half of the fitted maximal effect; nearly all actives have a fitted effect of over 60% in size
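Luciferase reporter read in Schneider cells carrying Gal4-RORγ (mouse) and UAS-Photinus luciferase; cells given compound 1 h before 700 uM copper sulfate induction, then incubated 20 h at ambient temperature.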
GALK inh: qHTS Assay for Inhibitors of Human Galactokinase (GALK) | P51570 | Purified GALK, Kinase-Glo residual ATP luminescence | Potency, µM (highest dose often 57.5 µM), for the others: at the highest dose activity change, negative = inhibition, most hits filed as inhibitors | hit rate 0.007% among 270,000; further: potency means the concentration at half of the fitted maximal effect
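Human GALK (5 nM) with 35 uM ATP and 100 uM galactose in 20 mM HEPES pH 8.0, 5 mM MgCl2, 60 mM NaCl, 1 mM DTT, 0.01% BSA. After 1 h at room temperature, leftover ATP was read by Kinase-Glo Plus luminescence.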
TrxR1 inh: qHTS Assay for Inhibitors of Mammalian Selenoprotein Thioredoxin Reductase 1 (TrxR1): qHTS. Thioredoxin reductase 1, cytoplasmic (Rattus norvegicus), O89049. recombinant rTrxR1, NADPH fluorescence consumption, selenite substrate. Potency, µM (series often up to 114 µM), inactives show at the highest dose activity change, negative = inhibition, hits mostly inhibitors. hit rate 1% among 390,000. AID 588453, 2011; further: potency means the concentration at half of the fitted maximal effect; nearly all actives have a fitted effect of over 65% in size
Target sequence (O89049 whole entry, looked up): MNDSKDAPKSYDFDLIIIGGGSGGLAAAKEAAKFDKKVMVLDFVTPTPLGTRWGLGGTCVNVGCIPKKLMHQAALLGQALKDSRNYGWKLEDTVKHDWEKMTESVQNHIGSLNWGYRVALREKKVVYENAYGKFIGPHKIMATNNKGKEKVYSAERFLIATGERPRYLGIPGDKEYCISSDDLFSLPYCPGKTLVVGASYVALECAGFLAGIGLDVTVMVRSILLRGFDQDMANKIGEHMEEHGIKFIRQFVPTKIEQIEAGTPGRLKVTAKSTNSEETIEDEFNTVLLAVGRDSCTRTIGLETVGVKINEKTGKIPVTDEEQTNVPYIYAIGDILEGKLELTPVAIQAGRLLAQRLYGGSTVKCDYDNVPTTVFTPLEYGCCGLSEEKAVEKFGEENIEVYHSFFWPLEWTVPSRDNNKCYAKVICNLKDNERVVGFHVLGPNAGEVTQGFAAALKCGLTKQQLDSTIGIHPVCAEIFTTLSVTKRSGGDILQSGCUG
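Rat TrxR1 (90 nM in the dispensed reagent) was pre-reduced with 400 uM NADPH for 5 min at room temperature, then incubated with compound for 15 min. After 400 uM selenite was added, NADPH fluorescence (Ex 340/Em 450 nm) was followed for 8 min.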
TrxR1 substrate: qHTS Assay for Substrates of Mammalian Selenoprotein Thioredoxin Reductase 1 (TrxR1): qHTS; Thioredoxin reductase 1, cytoplasmic (Rattus norvegicus), O89049; purified TrxR1 substrate turnover, NADPH consumption readout; Potency, µM (series often up to 114 µM), without a hit: at the highest dose activity change, negative = substrate turnover; hit rate 0.01% among 390,000; AID 588456, 2011; further: potency means the concentration at half of the fitted maximal effect; nearly all actives have a fitted effect of over 50% in size
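Rat TrxR1, dispensed at 90 nM, was prereduced with 400 uM NADPH (final) for 5 min at ~22 deg C, then incubated with compound 15 min before 400 uM selenite. A first-read NADPH fluorescence drop versus no-compound background flagged substrates.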
VP16 counter: VP16 counterscreen qHTS for inhibitors of ROR gamma transcriptional activity | Drosophila S2 Gal4-VP16 UAS-luciferase, luminescence, 20 h | Potency, µM (highest dose often 53.6 µM), for the others: at the highest dose activity, negative = inhibition, hits mostly inhibitors | hit rate 3.5% among 310,000 | AID 2546, 2010;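 further: Gal4-VP16 expression switched on by copper sulfate through the metallothionein promoter; potency means the concentration at half of the fitted maximal effect; nearly all actives have a fitted effect of over 50% in size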
* = called active by the depositor; [ ] = remark or other dose. A selection: hits, their analogues and other compounds. The true share with any hit is near 5.9%. Unless noted, the call rests on the fitted dose curve; in most records, active means well fitted curve in the direction sought with a large enough effect; inconclusive means small, poorly fitted or top-dose-only effect, or another doubt; inactive means no such curve, though single readings can be large; an effect the other way counts as inactive or inconclusive. On the % scale 0 is the no-effect control and ±100 the full control effect.

How did Cc1nnc(NC(=O)c2ccccc2Oc2ccccc2)s1 do in these assays?
FBPA coupling cs: -0.1; RORgamma inh: -20.3%; GALK inh: 10.8%; TrxR1 inh: 19.3%; TrxR1 substrate: -2.1%; VP16 counter: -1.9%

How did Cc1ccc(S(=O)(=O)Oc2cccc(/C=N/Nc3ccc(C(=O)O)cc3)c2)cc1 do in these assays?
FBPA coupling cs: -41.2*; RORgamma inh: -6.8%; GALK inh: -8.5%; TrxR1 inh: 7.4%; TrxR1 substrate: 0.2%; VP16 counter: -18.6%

How did Cc1ccc(CC(=O)NC2CCN(Cc3ccccc3)CC2)cc1 do in these assays?
FBPA coupling cs: -0.5; RORgamma inh: 34.5%; GALK inh: -3.4%; TrxR1 inh: -10.6%; TrxR1 substrate: -13.6%; VP16 counter: 3.9%

Results for COc1ccc(NC(=S)N2CCN(C/C=C/c3ccccc3)CC2)cc1OC ?
FBPA coupling cs: 1.7; RORgamma inh: 10µM*; GALK inh: -0.8%; TrxR1 inh: 2.0%; TrxR1 substrate: 3.0%; VP16 counter: 8.2%

Results for Cn1cccc1CC(=O)NNC(=S)Nc1ccc(Cl)cc1 ?
FBPA coupling cs: 2.3; RORgamma inh: 11.2µM*; GALK inh: 7.0%; TrxR1 inh: -20.0%[57.1 µM]; TrxR1 substrate: 5.0%; VP16 counter: inconclusive

What do the screens show for `CSC1=NC(C)(C)C=C(/C=C/c2ccc(Cl)cc2)N1`?
FBPA coupling cs: -0.9; RORgamma inh: inconclusive; GALK inh: -0.8%; TrxR1 inh: inconclusive; TrxR1 substrate: -6.6%[57.1 µM]; VP16 counter: inconclusive

How did Cc1cccnc1NC(=O)c1cccc(S(=O)(=O)N2CCCC2)c1 do in these assays?
TrxR1 inh: -7.5%; TrxR1 substrate: -3.6%

How did CCOc1cc(C2C(C(=O)N3CCCCC3)=C(C)NC3=C2C(=O)CC(C)(C)C3)ccc1O (stereo unspecified) do in these assays?
FBPA coupling cs: 1.6; RORgamma inh: 3.1%; TrxR1 inh: -14.0%; TrxR1 substrate: 5.5%; VP16 counter: 0.4%

Results for COc1ccc(Oc2nc(-c3ccccn3)ncc2OC)cc1 ?
FBPA coupling cs: -7.1; RORgamma inh: 7.08µM*; GALK inh: 0.1%; TrxR1 inh: 24.4%; TrxR1 substrate: 1.0%; VP16 counter: -19.7%

How did Cc1ccsc1/C=C/c1ccc2ccccc2n1 do in these assays?
FBPA coupling cs: 3.3; RORgamma inh: 10µM*; GALK inh: 0.4%; TrxR1 inh: -9.4%; TrxR1 substrate: -7.1%; VP16 counter: inconclusive

How did CCc1ccc2oc(-c3cc(N)ccc3O)nc2c1 do in these assays?
FBPA coupling cs: -8.1; RORgamma inh: 2.51µM*; GALK inh: -1.6%; TrxR1 inh: -7.5%; TrxR1 substrate: -11.2%; VP16 counter: 3.98µM*

Results for O=C(CNc1ccc(Cl)cc1)NNC(=S)NCc1ccccc1 ?
FBPA coupling cs: 0.7; RORgamma inh: 10µM*; GALK inh: 0.4%; TrxR1 inh: 20.8%[57.1 µM]; TrxR1 substrate: -8.3%[57.1 µM]; VP16 counter: inconclusive

Results for CC(C)COc1ccc(CNC(=S)NCc2ccccc2)cc1 ?
FBPA coupling cs: -0.4; RORgamma inh: 7.08µM*; GALK inh: -5.0%; TrxR1 inh: -7.6%; TrxR1 substrate: -3.5%; VP16 counter: 17.8µM*

Results for CCOc1ccc(NC(=S)N2CCN(C/C=C/c3ccccc3)CC2)cc1 ?
FBPA coupling cs: 0.4; RORgamma inh: 14.1µM*; GALK inh: -2.0%; TrxR1 inh: 22.3%[57.1 µM]; TrxR1 substrate: 8.1%[57.1 µM]; VP16 counter: inconclusive
